Records with an inconclusive call do not appear. Where a call stands in place of a potency, no number is given. The source made the active and inactive calls. Unless noted, calls come from the whole dose curve.
Columns and labels:
[1] = qHTS for Inhibitors of the Functional Ribonucleoprotein Complex (vRNP) of Lassa (LASV) Arenavirus: LASV Primary Screen - GLuc reporter signal (AID 1347082; calls by dose curve; tested in HEK293 reporter line; note: nearly all actives have a fitted effect of over 60% in size); conditions: LASV minigenome vRNP, Gaussia luciferase reporter; series mostly up to 57.5 µM
[2] = qHTS for Inhibitors of the Functional Ribonucleoprotein Complex (vRNP) of Lassa (LASV) Arenavirus: Viability assay - alamar blue signal for LASV Primary Screen (AID 1347083; calls by dose curve; tested in HEK293 reporter line; note: nearly all actives have a fitted effect of over 80% in size); conditions: cell viability, alamar blue fluorescence (LASV minigenome counter-screen); series mostly up to 57.5 µM
[3] = qHTS for Inhibitors of the Functional Ribonucleoprotein Complex (vRNP) of Lymphocytic Choriomeningitis Arenaviruses (LCMV): Viability assay - alamar blue signal for LCMV Primary Screen (AID 1347085; calls by dose curve; tested in HEK293 reporter line; note: nearly all actives have a fitted effect of over 80% in size); conditions: alamar blue viability counter-screen, LCMV vRNP screen cells; series mostly up to 57.5 µM
[4] = target: Nucleoprotein (Lymphocytic choriomeningitis virus (strain Armstrong)) (UniProt P09992); assay: qHTS for Inhibitors of the Functional Ribonucleoprotein Complex (vRNP) of Lymphocytic Choriomeningitis Arenaviruses (LCMV): LCMV Primary Screen - GLuc reporter signal (AID 1347086); conditions: LCMV minigenome vRNP cell assay, Gaussia luciferase reporter; series mostly up to 57.5 µM; note: nearly all actives have a fitted effect of over 70% in size
Chain of Nucleoprotein (Lymphocytic choriomeningitis virus (strain Armstrong)) (P09992 whole entry, looked up): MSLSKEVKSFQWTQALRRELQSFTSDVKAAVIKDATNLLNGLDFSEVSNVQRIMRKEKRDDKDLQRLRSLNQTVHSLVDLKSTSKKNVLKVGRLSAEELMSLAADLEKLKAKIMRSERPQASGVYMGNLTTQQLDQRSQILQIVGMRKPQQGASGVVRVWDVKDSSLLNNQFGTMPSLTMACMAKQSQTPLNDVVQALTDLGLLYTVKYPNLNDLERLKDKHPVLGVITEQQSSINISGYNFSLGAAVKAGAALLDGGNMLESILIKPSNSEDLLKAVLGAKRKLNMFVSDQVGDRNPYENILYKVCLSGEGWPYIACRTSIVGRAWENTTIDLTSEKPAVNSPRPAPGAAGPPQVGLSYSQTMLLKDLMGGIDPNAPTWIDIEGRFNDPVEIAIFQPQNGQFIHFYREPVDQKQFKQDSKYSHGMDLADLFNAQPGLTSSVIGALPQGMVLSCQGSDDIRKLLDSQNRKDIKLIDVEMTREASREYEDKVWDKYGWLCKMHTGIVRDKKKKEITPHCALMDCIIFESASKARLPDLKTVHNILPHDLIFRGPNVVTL
Potency is the fitted concentration of half-maximal effect.

Compound	Potency [1]	Potency [2]	Potency [3]	Potency [4]
COc1cc(CCC(C)=O)ccc1O	inactive	inactive	inactive	inactive
COc1cc2c(cc1OC)C1Cc3ccc(OC)c(OC)c3C[N+]1([O-])CC2 (stereo not given)	inactive	inactive	inactive	inactive
CN(C)c1nc(Cc2ccc(NC(=O)c3ccc4ccccc4c3)cc2)nc(Cl)c1CC(=O)O	inactive	inactive	inactive	inactive
COc1cc(=O)n(C)c2c(OCC3OC(C)(C)OC3(C)C)cccc12 (stereo not given)	inactive	inactive	inactive	inactive
COc1cc(O)c2c(=O)c3c(O)ccc(O)c3oc2c1	inactive	inactive	inactive	inactive
CC(C)=CCCC(C)CC=O (stereo not given)	inactive	inactive	inactive	inactive
COc1ccc(-c2cc(=O)c3ccc(O)cc3o2)cc1	inactive	inactive	inactive	inactive
CC(=O)c1ccc(C)cc1	inactive	inactive	inactive	inactive
NC1(Cc2ccc(Cl)cc2)CCN(c2ncnc3[nH]ccc23)CC1	9680 nM (active)	2730 nM (active)	7690 nM (active)	9680 nM (active)
COc1cc(N2CCN(C)CC2)ccc1Nc1nc(N)c(C(=O)c2c(Cl)cccc2Cl)s1	inactive	inactive	inactive	inactive
COc1c(C(O)CC(C)C)ccc2c1C(=O)OCc1cc(C)cc(O)c1O2 (stereo not given)	inactive	inactive	inactive	inactive
CC1=C(C=O)C(C)(C)CCC1	inactive	inactive	inactive	inactive
C=C(C=O)C[C@@H]1C[C@H](O)C2OC3C[C@]4(C)OC5/C=C\CC6OC7C(CC=CCC6OC5CCCC4OC3CC2O1)OC1CC2OC3CC(=O)OC3C[C@@H](C)C[C@@]2(C)OC1C[C@@H]7C (stereo not given in full)	inactive	inactive	inactive	inactive
CC(C)(O)[C@@H]1Cc2c(ccc3ccc(=O)oc23)O1	inactive	inactive	inactive	inactive
C#CCCC/C(=C\C(=O)N(C)[C@H](C(=O)N(C)[C@H](C(=O)N(C)[C@H](C(=O)N(C)[C@H](C(N)=O)C(C)C)C(C)C)C(C)C)C(C)C)OC	inactive	inactive	inactive	inactive
Nc1ccn([C@@H]2O[C@H](CO)[C@@H](OP(=O)(O)O)[C@H]2O)c(=O)n1	inactive	inactive	inactive	inactive
CSCCCN=C=S	inactive	inactive	inactive	inactive
CC(C)CCOC(=O)CC(C)C	inactive	inactive	inactive	inactive
C[C@@H](C[C@@H](O)[C@H](O)C(C)(C)O)[C@@H]1CC[C@]2(C)C3=CC[C@H]4C(C)(C)C(=O)CC[C@]4(C)[C@H]3CC[C@@]12C	inactive	inactive	inactive	inactive
NC(=O)NCCCC(=O)O	inactive	inactive	inactive	inactive

Compound	Potency [1]	Potency [2]	Potency [3]	Potency [4]
Nc1nc2c(ncn2[C@@H]2O[C@H](COP(=O)(O)OP(=O)(O)O)[C@@H](O)[C@H]2O)c(=O)[nH]1	inactive	inactive	inactive	inactive
COc1cc2c(c(OC)c1OC)-c1c(cc(OC)c(OC)c1OC)CC(C)C(C)C2 (stereo not given)	inactive	inactive	inactive	inactive
CC/C=C\CCOC(C)OCC (stereo not given)	inactive	inactive	inactive	inactive
C[C@H](Cn1cnc2c(N)ncnc21)OCP(=O)(O)O	inactive	inactive	inactive	inactive
C[C@H]1O[C@@H](O[C@H]2CC[C@@]3(C)C(CC[C@]4(C)C3C=C[C@]35OC[C@@]6(CCC(C)(C)C[C@H]63)[C@@H](O)C[C@]54C)[C@]2(C)CO)[C@H](O)[C@@H](O[C@@H]2O[C@H](CO)[C@@H](O)[C@H](O)[C@H]2O)[C@H]1O (stereo not given in full)	inactive	inactive	inactive	inactive
Cc1ccc2c(c1)C(=O)c1ccccc1C2=O	inactive	inactive	inactive	inactive
O=C(O)Cn1ccnc1	inactive	inactive	inactive	inactive
CC(C)(O[C@@H]1O[C@H](CO)[C@@H](O)[C@H](O)[C@H]1O)[C@H]1Cc2cc3ccc(=O)oc3cc2O1	inactive	inactive	inactive	inactive
CC(O)C1C(=O)N2C(C(=O)O)=C(SC3CNC(C(=O)N(C)C)C3)C(C)C12 (stereo not given)	inactive	inactive	inactive	inactive
C[N+](C)(C)CCOP(=O)([O-])OC[C@H](O)CO	inactive	inactive	inactive	inactive
C[C@]12CCC(=O)C=C1CC[C@@H]1[C@H]2[C@@H](O)C[C@@]2(C)[C@H]1CC[C@]2(O)C(=O)CO	inactive	inactive	inactive	inactive
C[C@H]1C[C@@H]2[C@@H]([C@@H](O)C[C@@]3(C)[C@H]2CC[C@]3(O)C(=O)CO)[C@@]2(C)C=CC(=O)C=C12	inactive	inactive	inactive	inactive
COc1cc(/C=C/c2ccccc2)cc(OC)c1	inactive	inactive	inactive	inactive
C=CC1CN2CCC1CC2C(O)c1ccnc2ccc(OC)cc12 (stereo not given)	inactive	inactive	inactive	inactive
CCC(C)(O)C(=O)N[C@H]1CCCN1C(=O)/C=C/c1ccccc1 (stereo not given in full)	inactive	inactive	inactive	inactive
CO[C@H]1C=CO[C@@]2(C)Oc3c(C)c(O)c4c(O)c(c5c(c4c3C2=O)NC2(CCN(CC(C)C)CC2)N=5)=NC(=O)C(C)=CC=C[C@H](C)[C@H](O)[C@@H](C)[C@@H](O)[C@@H](C)[C@H](OC(C)=O)[C@H]1C	inactive	inactive	inactive	inactive
COc1cc2c(cc1O)[C@@H]1Cc3cc(OC)c(OC)cc3C(C2)N1C	inactive	inactive	inactive	inactive
COc1cc2c(cc1CC=C(C)C)C(=O)C[C@@H](c1ccc(O)cc1)O2	inactive	inactive	inactive	inactive
C[C@@H]1C[C@@H]2OC(=O)[C@]3(C)[C@H]2[C@@H](OC3(C)O)[C@]2(C)C(=O)C=C[C@H]12 (stereo not given in full)	inactive	inactive	inactive	inactive
CC1(C)C[C@H](O)[C@]2(CO)[C@H](O)C[C@]3(C)C(=CCC4[C@@]5(C)CC[C@H](O)C(C)(C)C5CC[C@]43C)[C@@H]2C1 (stereo not given in full)	inactive	inactive	inactive	inactive

Compound	Potency [1]	Potency [2]	Potency [3]	Potency [4]
N#CC(c1ccc(O)cc1)N1CCCCC1 (stereo not given)	inactive	inactive	inactive	inactive
O=c1oc(-c2ccc(O)c(O)c2)cc2cccc(O)c12	inactive	inactive	inactive	inactive
COC(=O)c1cc(O)c(O)c(O)c1	inactive	inactive	inactive	inactive
O=C(O)CCCCCCCCCC(=O)O	inactive	inactive	inactive	inactive
CC1=C(C(=O)O)N2C(=O)C(NC(=O)CCCC(=O)O)C2SC1 (stereo not given)	inactive	inactive	inactive	inactive
Cc1cccc2c3c(ccc12)C1=C(C(=O)C3=O)[C@@H](C)CO1	inactive	inactive	inactive	inactive
CNC(=O)c1cccc(-c2ccc3c(N4CCOC[C@H]4C)nc(N4CCOC[C@H]4C)nc3n2)c1	137 nM (active)	137 nM (active)	153 nM (active)	137 nM (active)
CC(=O)OC[C@]12CCC(C)=C[C@H]1O[C@@H]1[C@H](O)[C@@H](OC(C)=O)[C@@]2(C)[C@]12CO2	inactive	inactive	inactive	inactive
O=c1c(O)c(-c2ccccc2)oc2cc(O)cc(O)c12	inactive	inactive	inactive	inactive
C=C1C(O)C[C@H]2C(=C)CCC3[C@H](OC(=O)[C@]3(O)CO)[C@@H]12 (stereo not given in full)	inactive	inactive	inactive	inactive
CC1CC(C)C(=O)C1=O (stereo not given)	inactive	inactive	inactive	inactive
C=C1C2C[C@H](O)C(C)(C)[C@@]2(O)[C@H](O)C[C@]23C[C@@](C)(O)[C@H](CC[C@H]12)[C@H]3OC(C)=O (stereo not given in full)	inactive	inactive	inactive	inactive
O=c1ccc2cc3ccoc3cc2o1	inactive	inactive	inactive	inactive
N#CC(=C(N)Sc1ccc(N)cc1)c1ccccc1C(F)(F)F	inactive	inactive	inactive	inactive
C=C[C@](C)(O)CC[C@@H]1[C@@]2(C)CCCC(C)(C)[C@@H]2CC[C@@]1(C)O	inactive	inactive	inactive	inactive
COc1cc2nc3occc3c(OC)c2cc1OC	inactive	inactive	inactive	inactive
CCCCCCCCCCC(C)=O	inactive	inactive	inactive	inactive
Cc1cc(=O)c2c(O)c3c(O)cc(O)c4c5c(O)cc(O)c6c(O)c7c(=O)cc(C)c8c1c2c(c34)c(c65)c78	inactive	inactive	inactive	inactive
NC[C@@H]1O[C@@H](O[C@H]2[C@@H](O)[C@H](O[C@@H]3[C@@H](O)[C@@H](N)C[C@H](N)[C@H]3O[C@H]3O[C@H](CN)[C@@H](O)[C@@H](O)[C@H]3N)O[C@H]2CO)[C@H](N)[C@@H](O)[C@@H]1O	inactive	inactive	inactive	inactive
CCOC(=O)[C@H]1O[C@H]1C(=O)N[C@@H](CC(C)C)C(=O)NCCC(C)C	inactive	inactive	inactive	inactive

Source: PubChem BioAssay (NCATS)
